# Measurements published in article PMC7862700, “An all-to-all approach to the identification of sequence-specific readers for epigenetic DNA modifications on cytosine”.
# Assays:
# Assay in all cases: DAPPL (digital affinity profiling via proximity ligation, sequencing); 10 mM Tris-HCl pH 7.5, 50 mM NaCl, 1 mM DTT, 4% glycerol, room temperature, 30 min; GST-TFs on glutathione beads, 16-mer random dsDNA library, 0.1% formaldehyde crosslink after washing; high values mean tight binding
# FEV = molecular target: T1, FEV (Homo sapiens, UniProt Q99581 1-238); conditions: protein: recombinant; tags: N-terminal GST; dsDNA, one strand shown
# T1 sequence: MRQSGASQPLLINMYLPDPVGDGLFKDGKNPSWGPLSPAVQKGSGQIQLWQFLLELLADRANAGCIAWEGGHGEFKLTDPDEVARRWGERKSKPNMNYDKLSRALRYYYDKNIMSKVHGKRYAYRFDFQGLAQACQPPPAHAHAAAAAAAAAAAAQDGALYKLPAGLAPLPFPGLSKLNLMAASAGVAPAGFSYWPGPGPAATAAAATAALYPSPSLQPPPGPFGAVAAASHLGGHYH
# Outline: (§1)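 Human transcription factors were made in yeast as GST fusions, captured on glutathione beads and barcoded with DNA. With a tag-only sample included, the pool was incubated with 200 nmole of a random double-stranded 16-mer DNA library in Tris/NaCl/DTT/glycerol buffer at room temperature for 30 min, then crosslinked with 0.1% formaldehyde after washing, ligated by proximity, amplified and sequenced. For binding signal, each hexamer's read frequency for a factor is divided by its frequency for the tag-only sample.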
# ETV5 = ETV5 (Homo sapiens, UniProt P41161 1-510); conditions: protein: recombinant; tags: N-terminal GST; dsDNA, one strand shown
# Outline: as §1
# HSF1 = HSF1 (Homo sapiens, UniProt Q00613 1-529); conditions: protein: recombinant; tags: N-terminal GST; chain copies: 3; dsDNA, one strand shown
# Outline: as §1
# SPIC = molecular target: T2, SPIC (Homo sapiens, UniProt Q8N5J4 1-248); conditions: protein: recombinant; tags: N-terminal GST; dsDNA, one strand shown
# T2 sequence: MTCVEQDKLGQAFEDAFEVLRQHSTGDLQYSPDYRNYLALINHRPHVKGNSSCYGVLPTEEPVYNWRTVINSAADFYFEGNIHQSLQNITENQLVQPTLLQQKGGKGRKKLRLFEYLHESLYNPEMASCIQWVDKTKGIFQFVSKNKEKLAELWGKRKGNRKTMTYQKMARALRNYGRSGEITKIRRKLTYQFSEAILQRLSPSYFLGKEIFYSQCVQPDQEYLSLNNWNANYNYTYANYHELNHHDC
# Outline: as §1
# ELF4 = ELF4 (Homo sapiens, UniProt Q99607 1-663); conditions: protein: recombinant; tags: N-terminal GST; dsDNA, one strand shown
# Outline: as §1
# ELK4 = molecular target: T3, ELK4 (Homo sapiens, UniProt P28324-2 1-405); conditions: protein: recombinant; tags: N-terminal GST; dsDNA, one strand shown
# T3 sequence: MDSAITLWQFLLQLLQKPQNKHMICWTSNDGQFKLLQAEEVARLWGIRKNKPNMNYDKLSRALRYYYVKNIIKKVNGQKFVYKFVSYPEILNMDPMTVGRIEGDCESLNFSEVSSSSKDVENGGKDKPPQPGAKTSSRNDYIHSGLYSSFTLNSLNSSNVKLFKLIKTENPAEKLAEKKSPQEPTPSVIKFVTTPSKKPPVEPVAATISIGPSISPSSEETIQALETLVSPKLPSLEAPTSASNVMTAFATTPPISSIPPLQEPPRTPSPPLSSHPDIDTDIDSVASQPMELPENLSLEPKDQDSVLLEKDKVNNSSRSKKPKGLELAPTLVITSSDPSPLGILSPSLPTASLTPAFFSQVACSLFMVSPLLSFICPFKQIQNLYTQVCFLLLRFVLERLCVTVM
# Outline: as §1
# ETV2 = molecular target: T4, ETV2 (Homo sapiens, UniProt O00321 1-342); conditions: protein: recombinant; tags: N-terminal GST; dsDNA, one strand shown
# T4 sequence: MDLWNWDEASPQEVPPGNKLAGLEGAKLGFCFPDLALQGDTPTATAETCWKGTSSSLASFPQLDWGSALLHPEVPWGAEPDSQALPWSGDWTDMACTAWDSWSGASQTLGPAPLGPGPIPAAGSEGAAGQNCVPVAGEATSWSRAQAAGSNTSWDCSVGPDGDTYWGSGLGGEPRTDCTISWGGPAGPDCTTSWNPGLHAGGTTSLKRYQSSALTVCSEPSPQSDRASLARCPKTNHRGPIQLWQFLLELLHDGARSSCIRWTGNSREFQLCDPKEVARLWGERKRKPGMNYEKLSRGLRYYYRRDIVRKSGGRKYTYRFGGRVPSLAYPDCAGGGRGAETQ
# Outline: as §1
# ELF3 = molecular target: T5, ELF3 (Homo sapiens, UniProt P78545 1-371); conditions: protein: recombinant; tags: N-terminal GST; dsDNA, one strand shown
# T5 sequence: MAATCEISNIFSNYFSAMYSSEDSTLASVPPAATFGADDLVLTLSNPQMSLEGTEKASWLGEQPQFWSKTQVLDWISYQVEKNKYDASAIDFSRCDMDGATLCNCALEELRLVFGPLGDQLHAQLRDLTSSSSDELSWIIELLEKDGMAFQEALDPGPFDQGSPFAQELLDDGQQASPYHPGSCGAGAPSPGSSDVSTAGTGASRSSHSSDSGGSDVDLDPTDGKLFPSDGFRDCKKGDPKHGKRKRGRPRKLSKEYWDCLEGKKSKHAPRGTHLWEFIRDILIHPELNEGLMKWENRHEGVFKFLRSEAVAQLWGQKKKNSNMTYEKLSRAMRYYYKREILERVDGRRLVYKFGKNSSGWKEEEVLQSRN
# Outline: as §1
# CRX = CRX (Homo sapiens, UniProt O43186 1-299); conditions: protein: recombinant; tags: N-terminal GST; dsDNA, one strand shown
# Outline: as §1
# ETV1 = ETV1 (Homo sapiens, UniProt P50549 1-477); conditions: protein: recombinant; tags: N-terminal GST; dsDNA, one strand shown
# Outline: as §1
# ERF = molecular target: T6, ERF (Homo sapiens, UniProt P50548 1-548); conditions: protein: recombinant; tags: N-terminal GST; dsDNA, one strand shown
# T6 sequence: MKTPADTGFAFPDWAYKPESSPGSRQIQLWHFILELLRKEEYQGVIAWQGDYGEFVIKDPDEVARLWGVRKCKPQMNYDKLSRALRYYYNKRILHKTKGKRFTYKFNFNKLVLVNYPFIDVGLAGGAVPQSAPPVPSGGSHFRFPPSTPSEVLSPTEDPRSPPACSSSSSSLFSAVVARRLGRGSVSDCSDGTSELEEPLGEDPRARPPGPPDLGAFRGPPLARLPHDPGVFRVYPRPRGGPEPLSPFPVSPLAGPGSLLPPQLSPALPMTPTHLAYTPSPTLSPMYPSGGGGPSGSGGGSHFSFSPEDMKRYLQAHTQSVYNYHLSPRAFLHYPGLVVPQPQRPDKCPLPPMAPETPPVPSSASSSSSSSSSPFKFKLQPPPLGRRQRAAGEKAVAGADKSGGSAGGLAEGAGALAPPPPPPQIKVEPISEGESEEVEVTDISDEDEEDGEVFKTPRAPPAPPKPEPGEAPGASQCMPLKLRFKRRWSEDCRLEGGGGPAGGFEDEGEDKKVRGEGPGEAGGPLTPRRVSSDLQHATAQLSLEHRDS
# Outline: as §1
# ETV3L = molecular target: T7, ETV3L (Homo sapiens, UniProt Q6ZN32 1-361); conditions: protein: recombinant; tags: N-terminal GST; dsDNA, one strand shown
# T7 sequence: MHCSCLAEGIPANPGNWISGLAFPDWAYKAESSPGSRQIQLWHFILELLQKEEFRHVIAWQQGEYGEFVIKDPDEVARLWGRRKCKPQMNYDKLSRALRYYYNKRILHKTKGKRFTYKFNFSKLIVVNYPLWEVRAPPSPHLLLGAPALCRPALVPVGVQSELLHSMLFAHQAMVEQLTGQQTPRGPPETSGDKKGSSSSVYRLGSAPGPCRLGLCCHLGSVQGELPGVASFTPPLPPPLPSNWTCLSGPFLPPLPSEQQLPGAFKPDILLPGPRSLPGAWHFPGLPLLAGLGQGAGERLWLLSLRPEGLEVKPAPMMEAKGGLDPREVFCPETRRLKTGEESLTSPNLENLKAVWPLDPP
# Outline: as §1
# ETS2 = molecular target: T8, ETS2 (Homo sapiens, UniProt P15036 1-469); conditions: protein: recombinant; tags: N-terminal GST; dsDNA, one strand shown
# T8 sequence: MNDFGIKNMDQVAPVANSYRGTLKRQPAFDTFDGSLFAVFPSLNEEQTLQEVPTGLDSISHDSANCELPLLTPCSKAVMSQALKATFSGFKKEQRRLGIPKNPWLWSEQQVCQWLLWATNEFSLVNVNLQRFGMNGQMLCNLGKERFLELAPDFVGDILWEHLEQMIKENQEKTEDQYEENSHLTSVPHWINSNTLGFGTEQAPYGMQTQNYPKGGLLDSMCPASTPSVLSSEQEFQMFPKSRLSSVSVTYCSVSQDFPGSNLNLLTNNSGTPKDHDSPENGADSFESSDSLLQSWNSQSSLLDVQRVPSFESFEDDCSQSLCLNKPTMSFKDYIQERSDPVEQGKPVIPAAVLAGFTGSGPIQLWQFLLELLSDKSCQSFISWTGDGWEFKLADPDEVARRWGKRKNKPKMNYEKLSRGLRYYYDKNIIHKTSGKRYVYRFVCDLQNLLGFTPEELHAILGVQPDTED
# Outline: as §1
# SPDEF = molecular target: T9, SPDEF (Homo sapiens, UniProt O95238 1-335); conditions: protein: recombinant; tags: N-terminal GST; dsDNA, one strand shown
# T9 sequence: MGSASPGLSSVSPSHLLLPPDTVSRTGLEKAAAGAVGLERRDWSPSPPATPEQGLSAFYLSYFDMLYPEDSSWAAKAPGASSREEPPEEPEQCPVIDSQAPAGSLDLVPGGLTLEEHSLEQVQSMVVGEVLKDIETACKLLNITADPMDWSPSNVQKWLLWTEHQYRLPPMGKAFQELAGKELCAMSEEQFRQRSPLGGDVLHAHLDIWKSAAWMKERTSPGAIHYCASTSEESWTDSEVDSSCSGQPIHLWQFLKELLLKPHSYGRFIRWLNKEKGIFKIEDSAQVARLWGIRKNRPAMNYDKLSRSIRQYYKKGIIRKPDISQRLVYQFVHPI
# Outline: as §1
# ETV7 = molecular target: T10, ETV7 (Homo sapiens, UniProt Q9Y603 1-341); conditions: protein: recombinant; tags: N-terminal GST; dsDNA, one strand shown
# T10 sequence: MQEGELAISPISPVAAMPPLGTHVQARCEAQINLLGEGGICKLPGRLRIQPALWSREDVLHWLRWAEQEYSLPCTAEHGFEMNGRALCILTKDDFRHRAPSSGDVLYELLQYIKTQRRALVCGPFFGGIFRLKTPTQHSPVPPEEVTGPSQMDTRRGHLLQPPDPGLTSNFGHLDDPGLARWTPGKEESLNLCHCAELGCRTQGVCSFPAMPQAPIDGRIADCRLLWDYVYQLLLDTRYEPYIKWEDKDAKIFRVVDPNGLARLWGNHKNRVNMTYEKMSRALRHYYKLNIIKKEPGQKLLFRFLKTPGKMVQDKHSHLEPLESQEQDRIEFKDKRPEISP
# Outline: as §1
# ELF5 = molecular target: T11, ELF5 (Homo sapiens, UniProt Q9UKW6-2 1-255); conditions: protein: recombinant; tags: N-terminal GST; dsDNA, one strand shown
# T11 sequence: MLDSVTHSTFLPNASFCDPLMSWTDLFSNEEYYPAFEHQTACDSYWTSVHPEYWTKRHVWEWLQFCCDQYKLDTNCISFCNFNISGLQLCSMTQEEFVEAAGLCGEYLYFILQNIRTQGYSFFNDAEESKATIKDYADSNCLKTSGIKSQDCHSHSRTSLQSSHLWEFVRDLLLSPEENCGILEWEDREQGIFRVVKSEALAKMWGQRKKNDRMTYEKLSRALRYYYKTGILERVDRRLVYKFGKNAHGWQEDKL
# Outline: as §1
# ETV3 = molecular target: T12, ETV3 (Homo sapiens, UniProt P41162-2 1-143); conditions: protein: recombinant; tags: N-terminal GST; dsDNA, one strand shown
# T12 sequence: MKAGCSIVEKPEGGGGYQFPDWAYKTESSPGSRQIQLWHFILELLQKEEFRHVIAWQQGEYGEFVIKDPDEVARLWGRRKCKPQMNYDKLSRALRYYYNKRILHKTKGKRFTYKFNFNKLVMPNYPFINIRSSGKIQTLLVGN
# Outline: as §1
# ETV6 = ETV6 (Homo sapiens, UniProt P41212 1-452); conditions: protein: recombinant; tags: N-terminal GST; dsDNA, one strand shown
# Outline: as §1
# Sequence of HSF1 (Q00613 whole entry): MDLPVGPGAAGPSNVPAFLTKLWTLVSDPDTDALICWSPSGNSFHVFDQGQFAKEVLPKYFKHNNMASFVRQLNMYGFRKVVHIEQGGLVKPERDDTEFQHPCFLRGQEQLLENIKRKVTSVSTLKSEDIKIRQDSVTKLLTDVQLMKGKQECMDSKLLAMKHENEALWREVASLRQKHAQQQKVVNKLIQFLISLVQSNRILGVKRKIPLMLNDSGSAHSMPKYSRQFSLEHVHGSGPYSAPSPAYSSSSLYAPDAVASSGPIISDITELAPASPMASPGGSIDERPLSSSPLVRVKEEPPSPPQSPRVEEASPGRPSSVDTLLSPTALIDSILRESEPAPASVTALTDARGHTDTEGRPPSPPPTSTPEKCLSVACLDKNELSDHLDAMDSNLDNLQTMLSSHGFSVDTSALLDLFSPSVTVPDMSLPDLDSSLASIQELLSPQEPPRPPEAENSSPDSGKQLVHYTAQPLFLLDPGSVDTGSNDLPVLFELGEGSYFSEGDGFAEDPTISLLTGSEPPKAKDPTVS
# Sequence of ELF4 (Q99607 whole entry): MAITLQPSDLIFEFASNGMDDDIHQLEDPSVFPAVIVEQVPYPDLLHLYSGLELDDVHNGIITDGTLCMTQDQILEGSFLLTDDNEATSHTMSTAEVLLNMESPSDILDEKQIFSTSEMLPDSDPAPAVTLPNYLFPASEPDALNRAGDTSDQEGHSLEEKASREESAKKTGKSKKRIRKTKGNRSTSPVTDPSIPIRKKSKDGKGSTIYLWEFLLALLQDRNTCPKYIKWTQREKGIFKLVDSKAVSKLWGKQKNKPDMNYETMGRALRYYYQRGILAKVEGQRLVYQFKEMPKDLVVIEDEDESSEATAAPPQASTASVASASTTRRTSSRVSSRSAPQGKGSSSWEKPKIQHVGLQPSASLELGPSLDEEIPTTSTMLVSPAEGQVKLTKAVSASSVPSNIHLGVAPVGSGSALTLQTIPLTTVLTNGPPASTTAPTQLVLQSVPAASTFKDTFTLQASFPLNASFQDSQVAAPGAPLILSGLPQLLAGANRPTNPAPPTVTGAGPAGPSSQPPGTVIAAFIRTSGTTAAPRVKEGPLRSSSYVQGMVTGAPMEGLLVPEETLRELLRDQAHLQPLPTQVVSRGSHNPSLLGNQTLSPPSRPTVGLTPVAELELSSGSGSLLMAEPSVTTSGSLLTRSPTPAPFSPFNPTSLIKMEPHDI
# Sequence of CRX (O43186 whole entry): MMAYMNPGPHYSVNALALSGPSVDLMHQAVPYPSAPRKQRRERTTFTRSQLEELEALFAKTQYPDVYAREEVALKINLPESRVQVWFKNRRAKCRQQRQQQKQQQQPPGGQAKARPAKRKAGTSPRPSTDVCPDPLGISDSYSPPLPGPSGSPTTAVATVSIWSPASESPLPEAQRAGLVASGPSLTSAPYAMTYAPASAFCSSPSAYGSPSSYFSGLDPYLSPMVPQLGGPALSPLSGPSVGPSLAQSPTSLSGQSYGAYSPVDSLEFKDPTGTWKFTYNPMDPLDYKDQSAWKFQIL
# Sequence of ETV6 (P41212 whole entry): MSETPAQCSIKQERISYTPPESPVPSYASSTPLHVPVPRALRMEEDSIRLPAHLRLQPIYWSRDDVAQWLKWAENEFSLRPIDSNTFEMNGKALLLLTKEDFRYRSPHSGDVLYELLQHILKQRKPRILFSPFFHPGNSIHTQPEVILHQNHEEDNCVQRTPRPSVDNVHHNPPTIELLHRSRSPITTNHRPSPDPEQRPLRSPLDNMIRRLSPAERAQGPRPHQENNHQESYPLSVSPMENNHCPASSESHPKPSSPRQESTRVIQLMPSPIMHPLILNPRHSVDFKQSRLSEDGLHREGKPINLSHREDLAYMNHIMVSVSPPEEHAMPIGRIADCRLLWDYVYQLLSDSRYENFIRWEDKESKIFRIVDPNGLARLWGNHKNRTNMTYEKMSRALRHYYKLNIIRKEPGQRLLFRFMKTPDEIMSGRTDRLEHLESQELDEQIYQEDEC
# Sequence of ETV5 (P41161 whole entry): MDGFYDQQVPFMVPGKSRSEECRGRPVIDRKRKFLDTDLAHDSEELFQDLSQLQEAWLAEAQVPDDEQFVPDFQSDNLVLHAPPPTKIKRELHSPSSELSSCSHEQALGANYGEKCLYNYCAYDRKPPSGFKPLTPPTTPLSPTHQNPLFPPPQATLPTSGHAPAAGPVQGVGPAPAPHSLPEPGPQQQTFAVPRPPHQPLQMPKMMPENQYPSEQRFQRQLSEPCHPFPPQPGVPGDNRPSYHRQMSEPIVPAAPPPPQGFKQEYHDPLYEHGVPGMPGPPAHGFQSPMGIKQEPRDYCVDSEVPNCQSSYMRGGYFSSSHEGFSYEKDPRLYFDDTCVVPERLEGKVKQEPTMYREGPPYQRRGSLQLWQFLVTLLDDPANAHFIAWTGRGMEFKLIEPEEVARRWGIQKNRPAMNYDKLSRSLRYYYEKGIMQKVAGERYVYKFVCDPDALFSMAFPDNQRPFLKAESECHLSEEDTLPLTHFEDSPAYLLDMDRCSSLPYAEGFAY
# Sequence of ETV1 (P50549 whole entry): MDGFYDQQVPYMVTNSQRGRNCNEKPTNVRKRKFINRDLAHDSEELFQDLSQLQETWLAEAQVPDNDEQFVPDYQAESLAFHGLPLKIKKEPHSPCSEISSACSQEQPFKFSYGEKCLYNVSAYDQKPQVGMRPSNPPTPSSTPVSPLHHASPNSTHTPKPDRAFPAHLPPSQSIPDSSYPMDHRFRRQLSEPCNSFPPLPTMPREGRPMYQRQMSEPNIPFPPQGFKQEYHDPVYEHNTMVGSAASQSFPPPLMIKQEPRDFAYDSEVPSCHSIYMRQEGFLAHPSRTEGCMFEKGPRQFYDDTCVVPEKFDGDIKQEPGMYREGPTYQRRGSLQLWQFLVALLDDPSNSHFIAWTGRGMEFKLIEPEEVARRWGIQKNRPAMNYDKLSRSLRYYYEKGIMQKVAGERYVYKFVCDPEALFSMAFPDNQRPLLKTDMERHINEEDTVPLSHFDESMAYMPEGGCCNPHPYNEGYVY
sequence,measurement,setting,value
TATCCT,binding signal,FEV,"1.94 fold enrichment (6-mer frequency, TF over GST control)"
same,binding signal,ETV5,"1.95 fold enrichment (6-mer frequency, TF over GST control)"
same,binding signal,HSF1,"1.72 fold enrichment (6-mer frequency, TF over GST control)"
same,binding signal,SPIC,"1.87 fold enrichment (6-mer frequency, TF over GST control)"
same,binding signal,ELF4,"1.65 fold enrichment (6-mer frequency, TF over GST control)"
same,binding signal,ELK4,"1.83 fold enrichment (6-mer frequency, TF over GST control)"
same,binding signal,ETV2,"1.93 fold enrichment (6-mer frequency, TF over GST control)"
same,binding signal,ELF3,"1.59 fold enrichment (6-mer frequency, TF over GST control)"
same,binding signal,CRX,"2.28 fold enrichment (6-mer frequency, TF over GST control)"
same,binding signal,ETV1,"1.72 fold enrichment (6-mer frequency, TF over GST control)"
same,binding signal,ERF,"1.67 fold enrichment (6-mer frequency, TF over GST control)"
same,binding signal,ETV3L,"1.82 fold enrichment (6-mer frequency, TF over GST control)"
same,binding signal,ETS2,"1.81 fold enrichment (6-mer frequency, TF over GST control)"
same,binding signal,SPDEF,"2.67 fold enrichment (6-mer frequency, TF over GST control)"
same,binding signal,ETV7,"1.67 fold enrichment (6-mer frequency, TF over GST control)"
same,binding signal,ELF5,"2.65 fold enrichment (6-mer frequency, TF over GST control)"
same,binding signal,ETV3,"1.8 fold enrichment (6-mer frequency, TF over GST control)"
same,binding signal,ETV6,"1.82 fold enrichment (6-mer frequency, TF over GST control)"
